Screening results (PubChem)
A selection: hits, their analogues and other compounds. The true share with any hit is near 2.4%.
D2 antagonist = HTS Assay for Allosteric Antagonists of the Human D2 Dopamine Receptor: Primary Screen for Antagonists; inhibition, % at 10 µM; 340,000 tested, 2% active; D(2) dopamine receptor (Homo sapiens), P14416; HEK293 TREx D2 cells, calcium flux, dopamine EC80; in the data active = inhibition above about 30%; inactive = below that, where a call was filed; also: 0% is about no effect
Target sequence (P14416 whole entry, looked up): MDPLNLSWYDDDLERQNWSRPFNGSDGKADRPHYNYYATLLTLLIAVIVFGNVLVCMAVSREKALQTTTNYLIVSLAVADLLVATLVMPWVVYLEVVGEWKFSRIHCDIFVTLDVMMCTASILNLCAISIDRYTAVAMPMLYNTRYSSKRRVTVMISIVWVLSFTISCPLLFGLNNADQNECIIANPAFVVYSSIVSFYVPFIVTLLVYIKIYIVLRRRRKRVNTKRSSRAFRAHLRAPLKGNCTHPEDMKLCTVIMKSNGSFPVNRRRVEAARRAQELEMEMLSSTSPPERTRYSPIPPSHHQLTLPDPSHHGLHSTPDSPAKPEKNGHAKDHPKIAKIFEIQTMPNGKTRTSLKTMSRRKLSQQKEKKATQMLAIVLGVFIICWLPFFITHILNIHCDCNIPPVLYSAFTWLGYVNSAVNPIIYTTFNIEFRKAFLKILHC
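Tetracycline-induced HEK293 T-REx cells expressing D2 force-coupled to calcium signalling were dye-loaded, exposed to compound for 180 s, then challenged with an EC80 of dopamine; calcium flux was followed kinetically for a further 180 s.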
D2 PAM-1 = Beta-Arrestin HTS for Positive Allosteric Modulators of the Human D2 Dopamine Receptor: Potentiators | D(2) dopamine receptor (Homo sapiens), P14416 | DiscoveRx D2 beta-arrestin cells, luminescence, 90 min; 100% = 57 uM dopamine signal | 360,000 tested, 0.23% active | potentiation, % (test concentration not listed); in the data active = potentiation above about 50%; inconclusive = mostly about 30% to 49%
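PathHunter beta-arrestin assay in DiscoveRx D2 cells. Compounds were added with an EC20 of dopamine (50 nM final) for 90 min at 37 deg C. Luminescence was read 1 h after detection reagent, with 57 uM dopamine as the EC100 control.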
D2 ag-1 = HTS Assay for Allosteric Agonists of the Human D2 Dopamine Receptor: Primary Screen for Agonists. D(2) dopamine receptor (Homo sapiens), P14416. HEK293 T-REx D2 cells, calcium flux agonist mode. activation, % at 2 µM. 340,000 tested, 0.53% active;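 active = activation over 3 SD above normal in the single-dose calcium agonist read, cut at about 30% in these data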; also: 0% is about no effect
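Agonism scored from kinetic calcium signal (1 read/sec, 180 s) following compound pin transfer, after a 10 s baseline. Cells: HEK293 Trex line expressing inducible D2 receptor coupled to calcium, dye-loaded after overnight culture at 30 C.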
D2 ag-2 = Beta-Arrestin HTS for Positive Allosteric Modulators of the Human D2 Dopamine Receptor: Agonists | D(2) dopamine receptor (Homo sapiens), P14416 | DiscoveRx PathHunter D2 beta-arrestin, luminescence, 90 min; 100% = 57 uM dopamine signal | activation, % (concentration not given with the values) | 360,000 tested, 0.084% active | AID 624465, 2012; in the data active = activation above about 40%; inconclusive = between about 15% and that limit
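Agonist mode: compounds alone added to overnight-plated D2 PathHunter cells for 90 min at 37 C, with 57 uM final dopamine (EC100) defining full response. Beta-arrestin recruitment detected by chemiluminescent reagent, read after 1 h at ambient temperature.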
D2 PAM-2 = HTS Assay for Positive Allosteric Modulators of the Human D2 Dopamine Receptor: Primary Screen for Potentiators | D(2) dopamine receptor (Homo sapiens), P14416 | HEK293 T-REx D2, calcium flux, EC20 dopamine potentiation | potentiation, % at 10 µM | 340,000 tested, 0.34% active;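 active = potentiation over 3 SD above the plate norm, cut at about 30% in these data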; also: 0% is about no effect
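Tetracycline-induced HEK293 T-REx cells force-coupled to calcium signalling expressed D2; compounds were pin-added after a 10 s baseline, read kinetically 180 s, then an EC20 dopamine challenge followed with a further 180 s calcium read.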
* hit, by the source's call; ? = inconclusive; / = not tested or not shown.

SMILES	D2 antagonist	D2 PAM-1	D2 ag-1	D2 ag-2	D2 PAM-2
Cn1ncc(Cl)c1C(=O)NC1CCCC1	-2.9	-0.7	0.5	-1.4	-4.5
COc1ccc2c(c1)NC1(O)c3ccccc3C(=O)C21O (configuration not stated)	32.3*	0.5	-0.4	-1.6	-7.9
Nc1nnnn1/N=C/c1cccc(OCc2ccccc2Cl)c1	30.5*	-19.6	-2.0	-3.9	3.1
O=C(CN1CCN(c2ccccc2)CC1)Nc1cccc(C(F)(F)F)c1	21.2	-21.2	2.1	-0.5	-31.3
COc1ccc(NS(=O)(=O)c2ccc(C)c(NC(=O)NC3CCCCC3)c2)cc1	33.5*	-16.4	-0.9	4.0	-21.1
COC(=O)c1sc2ccccc2c1S(=O)(=O)N1CCN(c2ccc(C(C)=O)cc2)CC1	/	/	-0.1	/	10.4
CCN(CC)C(=O)CN1C(=O)/C(=C/c2ccccc2)SC1=S	-8.6	-10.3	-0.4	-3.4	1.7
COC(=O)c1ccc2c(=O)n(CCCCCC(=O)NCCc3ccccc3)c(=O)[nH]c2c1	/	/	-2.6	/	11.3
CC1CCCN(c2cc(N(C)CCO)c([N+](=O)[O-])c3nonc23)C1 (configuration not stated)	-7.2	-5.1	-0.3	-2.2	40.1*
Cc1occc1C(=O)N/N=C/c1ccccc1[N+](=O)[O-]	34.6*	-2.2	0.3	-2.3	7.1
COc1ccc2c(c1)c(C(O)CN1CCC(Cc3ccccc3)CC1)c(C)n2C (configuration not stated)	50.8*	-19.5	0.3	-2.5	-25.8
COc1ccc(S(=O)(=O)N2CCN(C(c3ccccc3)c3ccccc3)CC2)cc1NC(C)=O	/	-7.0	/	2.5	/
COCC(=O)Nc1cccc(C(F)(F)F)c1	-7.7	-16.2	0.8	-5.8	32.7*
CN(C)S(=O)(=O)c1ccc(C(=O)Nc2ccc3nc(N4CCOCC4)sc3c2)cc1	/	5.9	/	-0.1	/
O=S(=O)(c1ccc(N=C2NN=C(c3cc(F)ccc3F)CS2)cc1)N1CCOCC1	17.9	15.5	0.0	-3.2	30.1*
Cc1cc(NC(=O)c2ccccc2)ncc1NC(=O)c1cccs1	36.4*	-2.7	-0.9	2.4	1.2
CCOC(=O)C1=C(C)n2c(s/c(=C3\C(=O)Nc4ccccc43)c2=O)=NC1c1ccc(OC)cc1 (configuration not stated)	39.7*	-37.0	-0.2	-3.0	7.8
COc1ccc(CN([C@H](CO)CC(C)C)S(=O)(=O)N(Cc2ccccc2)[C@H](CO)CC(C)C)cc1	/	-7.1	/	1.2	/
C=C1[C@@H](O)[C@H](Cc2ccccc2)N(Cc2ccccc2Br)S1(=O)=O	/	-5.1	/	-2.4	/
Cc1cc(C2=CC(=O)C[C@H](c3ccc(F)cc3)C2)ccc1F	/	1.5	/	-5.9	/
CCN(CC)C(=O)C1=C(C)N(Cc2ccc(F)cc2)C(=O)C(CC(=O)NC(c2ccccc2)c2ccccc2)C1 (configuration not stated)	/	/	/	-0.2	/
COc1ccc(C(=O)Nc2ccc(NC(=O)c3ccccc3)cc2)cc1S(=O)(=O)N1CCOCC1	16.5	-9.7	-0.2	3.2	-17.6
COc1ccccc1-c1cc(C(=O)N/N=C/c2ccc(C)s2)c2ccccc2n1	47.7*	-42.1	-0.9	-6.6	-28.9
CC1(C(=O)OCC(=O)NC(=O)NCc2ccccc2)CC1(Cl)Cl (configuration not stated)	31.3*	-0.1	1.0	-1.6	5.8
Cc1ccc(NC(=O)CSc2nc3nccnc3c(=O)n2CCc2c[nH]c3ccccc23)c(C)c1	/	/	-0.4	/	2.0
SMILES	D2 antagonist	D2 PAM-1	D2 ag-1	D2 ag-2	D2 PAM-2
c1ccc(-c2ccccc2OCCOCCN2CCCCC2)cc1	87.1*	-26.4	-0.5	-5.9	-24.5
Cc1ccc(-c2ccc([C@H]3[C@H]4C=CC[C@@H](C)[C@@H]4C(=O)N3Cc3ccccc3)c(F)c2)cc1	33.2*	-9.3	1.0	-5.9	-4.2
Cc1ccc(N2CC(NC(=O)C3CCCCC3)CC2=O)cc1C (configuration not stated)	/	/	0.5	/	-3.1
Cc1ccc(C(=O)N/N=C\C=C\c2ccccc2[N+](=O)[O-])cn1	46.8*	-3.7	2.4	-2.5	-30.7
COc1cccc(C(=O)O[C@H]2[C@H](Cc3ccccc3)NS(=O)(=O)[C@H]3C[C@@H]4C=C[C@]23O4)c1	/	-2.8	/	-2.6	/
NC(=O)CN1CCN(c2ccccc2F)CC1	25.7	-20.6	1.1	0.2	-8.1
Fc1cccc2sc(Nc3nnc(-c4ccccc4)o3)nc12	43.1*	-21.5	0.6	-5.5	-7.1
O=C1CSC(c2ccccc2)N1CC12CC3CC(CC(O)(C3)C1)C2 (configuration not stated)	37.5*	6.6	0.4	-1.6	7.1
Cc1ccc2sc(N(Cc3cccnc3)C(=O)CCOc3ccccc3)nc2c1C	/	/	/	/	-1.7
COc1ccc(O)c(CNn2c(-c3ccc(Br)cc3)nc3ccccc3c2=O)c1	49.9*	7.6	-1.8	-3.0	3.2
CNC(=O)c1ccc(NC(=O)C2CCN(S(=O)(=O)c3cccc(C(F)(F)F)c3)CC2)cc1	30.3*	13.5	1.2	0.8	-1.6
O=C(NCc1cccnc1)c1ccc(-c2cc(Cl)ccc2Cl)o1	49.9*	-6.1	-0.8	-5.7	-20.1
COc1cc(NC(=O)COC(=O)CCc2cc(OC)c(OC)c(OC)c2)cc(OC)c1	12.9	0.1	1.4	1.0	5.5
Cc1ccccc1CN1CCN(CC(=O)NC(C)c2ccccc2)CC1 (configuration not stated)	/	-14.5	/	-1.3	/
COc1ccc(-c2c(C)nn3c4c(cnc23)C(=O)CC(c2ccc(C)cc2)C4)cc1 (configuration not stated)	/	/	-0.7	/	2.5
CC1(C)CC(=O)C/C(=N\NC(=O)C2CC23CCC3)C1 (configuration not stated)	47.1*	-2.0	0.9	-3.4	-4.8
CCOc1ccc(Cl)cc1S(=O)(=O)n1cnc2ccccc21	-5.8	-2.3	-0.1	1.5	-2.4
CCCCN(C(=O)c1c(CC)noc1C)c1c(N)n(CCCC)c(=O)[nH]c1=O	1.7	-14.9	0.5	-9.6	-4.0
NC(N)=NC(N)=Nc1ccc2ccccc2c1	32.9*	-8.6	0.2	-6.9	-11.3
CCCCc1ccc(NC(=S)NCCO)cc1	30.9*	-8.3	-0.2	0.7	13.1
COc1ccc(CN2CCNC(=O)C2CC(=O)NCCN2CCCCC2=O)c(F)c1 (configuration not stated)	-8.0	-4.2	0.7	-3.1	9.9
CCOc1ccccc1CNC(=O)C1CCCN(c2ncnc3onc(-c4ccc(F)cc4)c23)C1 (configuration not stated)	/	/	/	/	4.5
O=C(CN1C(=O)CCC1=O)NCC12CC3CC(CC(C3)C1)C2	-8.9	-7.8	-1.8	-4.0	38.5*
CC(C)c1ccc(NS(=O)(=O)c2ccc3[nH]cc(C(=O)N4CCCC4)c(=O)c3c2)cc1	/	/	0.1	/	-1.4
